A selection: hits, their analogues and other compounds. The true share with any hit is near 2.4%.
SENP7 inh = SENP7 protease inhibitors, primary screen, biochemical, luminescence, uHTS; recombinant SENP7, Z-RLRGG-aminoluciferin luminescence, 40 min; inhibition, % at 5 µM; AID 434973, 2010; 1.5% of 330,000 active;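 active means inhibition above about 50% at the single test dose, limit read from the data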;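 further: plate controls were DMSO with enzyme for no effect and no enzyme buffer wells for full effect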
Target sequence (Q9BQF6 706-1050 limits assumed): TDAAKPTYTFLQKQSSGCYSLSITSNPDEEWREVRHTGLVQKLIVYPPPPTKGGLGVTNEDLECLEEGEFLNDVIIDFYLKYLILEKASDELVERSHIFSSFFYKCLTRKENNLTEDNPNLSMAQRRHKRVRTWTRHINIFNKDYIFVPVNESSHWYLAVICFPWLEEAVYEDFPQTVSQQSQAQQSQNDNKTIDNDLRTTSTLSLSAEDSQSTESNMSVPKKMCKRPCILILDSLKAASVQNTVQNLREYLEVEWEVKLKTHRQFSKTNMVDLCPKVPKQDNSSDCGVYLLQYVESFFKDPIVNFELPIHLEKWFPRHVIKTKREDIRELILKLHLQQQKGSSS
SENP6 inh = SENP6 protease inhibitors, primary screen, biochemical, luminescence, uHTS. Recombinant SENP6 catalytic domain, aminoluciferin luminescence. inhibition, % at 10 µM. AID 2599, 2010. 1.8% of 330,000 active. Sentrin-specific protease 6 (Homo sapiens), Q9GZR1;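 active means inhibition above about 50% at the single tested dose, limit read from the data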;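 further: plate controls were DMSO wells with enzyme for no effect and DMSO wells lacking enzyme for full effect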
SENP8 block-1 = human SENP8 protease inhibitors, primary screen, biochemical, fluorescence, Nedd8 protein substrate, uHTS | 0.64% of 360,000 active | Sentrin-specific protease 8 (Homo sapiens), Q96LD8 | recombinant SENP8 | inhibition, % at 20 µM; in the data active means inhibition mostly above about 40%, no sharp cut-off; inactive means mostly below about 27%
SENP8 block-2 = SENP8 protease inhibitors, primary screen, biochemical, luminescence | inhibition, % at 10 µM | AID 2540, 2010 | Sentrin-specific protease 8 (Homo sapiens), Q96LD8 | purified SENP8, Z-RLRGG-aminoluciferin cleavage | 1.2% of 330,000 active; in the data active means inhibition above about 50%
Platelet DG rel = inhibitors of platelet dense granule secretion, primary screen, cell-based, MLPCN, human platelets. human platelet-rich plasma, SFLLRN dense granule ATP release, luminescence. inhibition, %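 (compounds screened at 7.5 µM in platelet-rich plasma)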. 0.22% of 300,000 active. AID 1663, 2009;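 active means mean replicate score, as percent of positive control, at or above 50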
SENP8 conf = SENP8 protease inhibitors, retest, confirmation, biochemical, luminescence, single concentration; shares compounds with SENP7 inh; Recombinant SENP8, Z-RLRGG-aminoluciferin luminescence, 60 min; inhibition, % at 12.5 µM; 40% of 6,200 active;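 active means mean inhibition across replicates above about 50%, limit read from the data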
SENP6 confirm = SENP6 protease inhibitors, confirmation, biochemical, luminescence, single concentration | 58% of 6,200 active | AID 488915, 2010 | inhibition, % at 12.5 µM | shares compounds with SENP7 inh | recombinant SENP6, Z-RLRGG-aminoluciferin luminescence
SENP7 conf = SENP7 protease inhibitors, retest, confirmation, biochemical, luminescence, single concentration; inhibition, % at 12.5 µM; shares compounds with SENP7 inh; recombinant SENP7, Z-RLRGG-aminoluciferin luminescence, 40 min; 69% of 6,200 active; AID 488917, 2010
Casp3 SENP sel = caspase-3 protease inhibitors, confirmation, selectivity assay for SENP inhibitor project, biochemical, single concentration; shares compounds with SENP7 inh; purified caspase-3, Z-DEVD-aminoluciferin luminescence, 60 min; inhibition, % at 12.5 µM; 60% of 6,200 active; AID 488918, 2010;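 active means mean inhibition above about 50%, limit read from the data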;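 further: plate controls were enzyme with DMSO for no effect and wells without caspase-3 for full effect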
Target sequence (P42574 28-227 limits assumed): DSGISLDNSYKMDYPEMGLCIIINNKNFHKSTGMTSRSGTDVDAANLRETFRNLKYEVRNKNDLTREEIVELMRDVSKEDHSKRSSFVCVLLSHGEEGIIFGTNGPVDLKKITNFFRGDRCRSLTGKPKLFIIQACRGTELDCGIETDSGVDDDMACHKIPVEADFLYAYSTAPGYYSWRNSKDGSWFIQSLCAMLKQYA
Luc interf = luminescence interference (SENP counter-screen). shares compounds with SENP7 inh. Pre-incubated SENP8/Z-RLRGG-aminoluciferin, luciferase luminescence interference. inhibition, % at 12.5 µM. 39% of 6,200 active. AID 488919;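 active means mean inhibition above about 50% when retested at one dose, limit read from the data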;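 further: plate controls were DMSO wells with completed reaction for no effect and substrate without enzyme for full effect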
* hit, by the source's call; i = inactive; ? = inconclusive; / = not tested or not shown.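 How the source made its calls, unless noted: active means mean inhibition above about 50% in the one-dose retest (limit read from the data); inactive means the rest.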

SMILES	SENP7 inh	SENP6 inh	SENP8 block-1	SENP8 block-2	Platelet DG rel	SENP8 conf	SENP6 confirm	SENP7 conf	Casp3 SENP sel	Luc interf
Cc1cccc(Cn2nc(-n3cccc3)c3c(C)cc(C)nc32)c1	1	-3	-278	-1	-2	/	/	/	/	/
Cc1onc(-c2c(Cl)cccc2Cl)c1C(=O)c1ccccc1	-1	-41	13	-7	5	/	/	/	/	/
COC1=CC(=O)C=C(OC)C1=O	/	/	22	/	/	/	/	/	/	/
Cc1ccc(C(=O)Nc2ccc(O)cc2C(=O)O)cc1	42	63*	12	35	-2	62*	58*	83*	75*	64*
CC(C)C(=O)Nc1ccc(-c2nc3cccnc3o2)cc1	-4	-7	-320	-17	1	/	/	/	/	/
Cc1c(C(=O)Nc2ccc3c(c2)OCO3)oc2ccccc12	67*	70*	2	58*	-4	75*	75*	92*	59*	65*
COc1ccc2c(=O)c(-c3ccccc3)coc2c1	80*	79*	3	75*	8	40	73*	93*	84*	34
COc1ccc(CCCc2nc3ccccc3[nH]2)cc1	5	11	25	-9	-1	/	/	/	/	/
CC(=O)Nc1nc2cc3c(cc2s1)OCO3	56*	68*	5	40	4	44	53*	86*	83*	26
COc1ccccc1NC(=O)c1cc2ccc(O)cc2o/c1=N\O	95*	95*	i	94*	?	8	99*	103*	92*	52*
CS(=O)(=O)c1ccc2nc(NC(=O)Cc3ccccc3)sc2c1	-12	-14	8	-19	-16	/	/	/	/	/
CCOC(=O)c1ccccc1NC(=O)COC(=O)C(CC)Oc1ccccc1 (configuration not stated)	/	/	3	/	/	/	/	/	/	/
CCOC(=O)c1c(S(=O)(=O)NCC(=O)Nc2ccccc2)c(C)n(C)c1C	73*	-10	-18	-7	-4	-12	-11	-11	-5	-15
COc1ccccc1-n1cnnc1SCC(=O)NC1CCCC1	-6	-22	11	-15	/	/	/	/	/	/
CCOC(=O)c1c(NC(=O)COC(=O)CCCOc2ccc(OC)cc2)sc(C(=O)N(C)C)c1C	/	/	-3	/	/	/	/	/	/	/
COCc1cc(CN(C)C(=O)C2CCC(=O)N(Cc3cccc(OC)c3)C2)[nH]n1 (configuration not stated)	9	-1	6	-12	11	/	/	/	/	/
CC(C)=CCC/C(C)=C/COc1ccc2ccc(=O)oc2c1	5	-15	-168	-16	6	/	/	/	/	/
COc1ccc(C(CNC(=O)c2[nH]c(C)c(C(C)=O)c2C)N2CCOCC2)cc1 (configuration not stated)	-7	-14	-2	-10	/	/	/	/	/	/
COc1ccc(NCc2nnc(SCC(=O)Nc3ccc(OC)cc3)n2C)cc1	-8	5	37	-5	5	/	/	/	/	/
c1ccc(Nc2ncnc3c2oc2ccccc23)cc1	36	52*	-383	14	-1	10	7	56*	37	14
COC(=O)c1ccc(-c2ccc(F)cc2)nc1C	53*	62*	28	35	6	-13	29	77*	41	3
O=C(COC(=O)c1ccc([N+](=O)[O-])s1)c1ccc[nH]1	6	35	34	57*	/	29	79*	24	19	-8
CCCCOCCCNC(=O)c1ccc2c(c1)OCO2	1	-10	-2	3	-2	/	/	/	/	/
CCc1cccc(CC)c1C(OC(C)=O)c1cccnc1 (configuration not stated)	-3	-25	15	55*	-14	8	10	18	10	6
Cc1ccccc1C1=NC(c2ccc(F)cc2F)ON1 (configuration not stated)	34	66*	20	35	5	-14	5	40	14	5
SMILES	SENP7 inh	SENP6 inh	SENP8 block-1	SENP8 block-2	Platelet DG rel	SENP8 conf	SENP6 confirm	SENP7 conf	Casp3 SENP sel	Luc interf
COc1ccc(-c2cc(-c3ccccc3)no2)cc1	100*	97*	16	92*	?	8	81*	86*	76*	49
Cc1[nH]n(C(N)=S)c(=O)c1N=Nc1ccc([N+](=O)[O-])cc1Cl	70*	94*	24	95*	6	81*	95*	98*	79*	13
CC(=O)Nc1ccc(NC(=O)C(C)OC(=O)c2ccccc2NS(=O)(=O)c2cccs2)cc1 (configuration not stated)	5	0	-20	-4	19	/	/	/	/	/
COc1ccc(/C=N/Nc2ncccc2[N+](=O)[O-])c(OC)c1	99*	100*	30	97*	79*	99*	100*	104*	99*	19
CCCCCCCCn1c2c(c(=N)c3ccccc31)CCC2	0	-13	-56	-10	-11	/	/	/	/	/
COc1cccc(NC(=O)c2cc3ccccc3oc2=O)c1	100*	94*	17	90*	32	-8	4	-3	10	5
CN(c1ccccc1)S(=O)(=O)c1cccc(C(=O)Nc2nn[nH]n2)c1	-8	-11	11	0	0	/	/	/	/	/
COc1ccc(CCC(=O)Nc2cccc(S(=O)(=O)N3CCCC3)c2)cc1OC	1	-25	-13	9	/	/	/	/	/	/
COc1ccccc1NC(=O)c1ccc(CSc2ncccn2)cc1	24	26	/	8	2	/	/	/	/	/
O=C(CCCN1C(=O)/C(=C\c2ccccc2)SC1=S)Nc1cccc(C(=O)O)c1	0	63*	24	38	-2	43	48	37	24	6
CCC(C)(C)c1ccc2c(c1)C(=O)c1ccccc1C2=O	77*	93*	14	79*	7	10	84*	86*	96*	80*
